# CD40 NFkB inh: CD40 pathway inhibition in BL2 cells. BL2 NF-kB luciferase reporter, CD40L-induced, 4 h. inhibition, % at 10 µM. hit rate 0.94% among 83,000;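 active = mean inhibition of at least 50% with a set share of replicates also reaching that level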;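 note: 0% = neutral control wells and 100% = IKK inhibitor VII at 50 µM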
# * = called active by the depositor; ! = not confirmed by another sample; [ ] = dose if it differs, or a comment. Shown is part of a subset that was picked to be rich in hits.
SMILES,CD40 NFkB inh
CC(=NNc1nc2ccccc2s1)c1ccncn1,63*
CCC(=O)N1[C@@H](CO)[C@@H]2c3ccccc3N(C(=O)NC(C)C)C[C@@H]21,-8[25 µM]
O=C(Nc1nc(-c2ccc3c(c2)OCCO3)cs1)c1ccco1,-5
C[C@H]1CN(C)C(=O)c2cccc(N)c2O[C@H]1CN(C)C(=O)OC(C)(C)C,16
CNC[C@H]1Oc2ccc(NC(=O)NC(C)C)cc2CC(=O)N(C)C[C@H]1C,0
N#C[C@@H]1[C@@H](c2ccc(C#Cc3cccc(F)c3)cc2)[C@@H](CO)N1C(=O)C1CC1,3
C[C@H]1CN(C)C(=O)Cc2ccccc2O[C@H]1CN(C)C,-81
CN(C)c1ccc(C(=O)c2ccccc2C(=O)O)cc1[N+](=O)[O-],11
CO[C@H]1CN(C)C(=O)c2cc(NC(C)=O)ccc2OC[C@H](C)N(Cc2ccncc2)C[C@H]1C,3[25 µM]
CCC(=O)N1C[C@H](O)COC[C@H]2O[C@H](CC(=O)NCc3ccc(Oc4ccccc4)cc3)CC[C@@H]21,11[25 µM]
C[C@@H]1CCCCO[C@@H](CN(C)Cc2ccc(Cl)c(Cl)c2)[C@@H](C)CN([C@H](C)CO)C(=O)c2cc(NS(=O)(=O)c3cccs3)ccc2O1,30[25 µM]
C[C@H](CO)N1C[C@H](C)[C@@H](CN(C)Cc2ccccc2)OCc2ccccc2-c2c(n(C)c3ccccc23)C1=O,22
O=C(Nc1ccccc1)c1cn2ccccc2n1,69*
CC[C@@H]1C/C=C\C[C@H](c2ccc(OC)cc2OC)NC(=O)[C@@H](C)CC(=O)N1,3[25 µM]
COCC(=O)Nc1ccc2c(c1)[C@H]1C[C@@H](CC(=O)N[C@H](C)c3ccccc3)O[C@H](CO)[C@H]1O2,-13[25 µM]
COc1ccc2c3c([nH]c2c1)[C@H](CO)N(C(=O)Nc1ccccc1F)CC31CN(C(=O)c2ccccc2F)C1,-1
N#C[C@@H]1[C@@H](c2ccc(C#Cc3ccccc3F)cc2)[C@H](CO)N1C(=O)C1CCC1,-29
CNC[C@@H]1Oc2ncccc2C(=O)N(C)C[C@@H]1C,4
CCOC(=O)c1nc(S(C)(=O)=O)ncc1Cl,108*
c1ccc(CN2CCN(c3nc(-c4ccccn4)nc4ccccc34)CC2)cc1,-18
Cc1cc(C(=O)COc2ncnc3sccc23)c(C)n1C,-76
O=C(N/N=C1\CCc2ccccc21)c1ccccc1O,25
COc1ccc2c3c([nH]c2c1)[C@H](CO)N(C(=O)Nc1ccc(F)cc1)CC31CN(S(=O)(=O)c2ccc(C)cc2)C1,18[25 µM]
COCCCNc1ccn2nc(-c3ccccc3)cc2n1,60*
CO[C@H]1CN(C)C(=O)c2ccc(NC(=O)Nc3c(C)noc3C)cc2OC[C@H](C)N(CCC(F)(F)F)C[C@@H]1C,-2[25 µM]
SMILES,CD40 NFkB inh
COCCCNC(=O)c1ccc([N+](=O)[O-])c(Cl)c1,21
N#C[C@H]1[C@H](c2ccc(C#Cc3ccccc3F)cc2)[C@H](CO)N1C(=O)C1CC1,63*[25 µM]
N#C[C@H]1N[C@H](CO)[C@H]1c1ccc(C#Cc2ccc(F)cc2)cc1,4[25 µM]
Cc1[nH]c2ccccc2c1C1=CC(=O)C=CC1=O,91*
CC(C)CC#Cc1ccc([C@@H]2[C@H]3CN(S(=O)(=O)c4cccc(F)c4)CC(=O)N3[C@H]2CO)cc1,17[25 µM]
CC=Cc1ccc2n(c1=O)C[C@@H]1[C@@H](CO)[C@H](C(=O)Nc3nccs3)N(Cc3cc(F)ccc3F)[C@H]21 (mixture of isomers),-8
O=C(C1CCOCC1)N1CC(=O)N2[C@H](CO)[C@@H](c3ccc(C#CC4CCCC4)cc3)[C@@H]2C1,-9
C[C@]12CCC3C(CC=C4C[C@@H](O)CC[C@@]43C)C1CCC2[C@]1(C)CCC(=O)O1 (some centres not stated),-7
Cc1ccccc1S(=O)(=O)N1[C@@H](C#N)[C@@H](c2ccc(-c3ccc(F)cc3)cc2)[C@@H]1CO,2[25 µM]
COc1cc(C(=O)NNC(=O)/C=C/c2ccccc2)cc(OC)c1OC,-9
COc1ccc2[nH]c(=O)c(CN(C(=O)c3cccnc3)c3ccccc3)cc2c1,-7
Cc1ccccc1S(=O)(=O)N1[C@@H]2CNC[C@H]1C2c1ccc(/C=C/c2ccccc2)cc1 (some centres not stated),51*!
COc1ccc(C#Cc2ccc3c(c2)[C@H]2[C@H](CCN2S(=O)(=O)c2ccccc2C)[C@@H](CO)N3C)cc1,6[25 µM]
O=[N+]([O-])c1ccc(O)c(Nc2ncnc3ccccc23)c1,0
OC(CCCN1CCC(O)(c2ccc(Cl)cc2)CC1)c1ccc(F)cc1 (configuration not stated),18
Cc1ccccc1S(=O)(=O)/N=C(/Nc1nc2ccccc2s1)c1ccccc1,-78
C[C@@H]1CN([C@H](C)CO)C(=O)CCCn2nncc2CO[C@H]1CN(C)CC1CCCCC1,8[25 µM]
